# Screening results from PubChem.
# An excerpt weighted towards active compounds, which were near 19% of everything screened.
# TGFb SMAD3 inh: TGF-b pathway inhibition. HepG2 CAGA-GFP TGF-b/SMAD3 reporter, GFP fluorescence, 18 h; TGF-beta stimulated, 500 pg/mL final. Potency, µM (doses to about 46.1 µM), for the others: at the highest dose activity, negative = inhibition, most hits filed as inhibitors. 1.2% of 410,000 active. AID 588855; note: potency is the fitted concentration of half-maximal effect; % is set by controls: 0 for no effect and ±100 for the full control effect; nearly all actives have a fitted effect of over 65% in size
#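 HEPG2 CAGA-GFP, 1000 cells/well; 2 h settle, 37 C; cpd via pin tool; TGF-b 500 pg/mL final; 18 h, 37 C; GFP imaging ex488/em500-530; %Activity normalised to -TGF-b and +DMSO controls; CRC fit, curve class.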
# HepG2 tox: counter-screen for TGF-b inhibitors: cytotoxicity in HepG2 cells; 0.76% of 410,000 active; AID 588856; HepG2 CAGA-GFP viability, ATP luminescence, 18 h; Potency, µM (doses to about 46.1 µM), for inactives: at the top dose activity change, negative = cytotoxicity, actives largely listed as cytotoxic; note: potency is the fitted concentration of half-maximal effect
#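 CellTiter-Glo luminescence gave cytotoxicity after 18 hours at 37 degrees C. The cells were HepG2 CAGA-GFP in 1% FBS DMEM, stimulated with 500 pg/mL TGF-beta after compound addition. %Activity was normalised to no-cell wells (complete cell-killing) and DMSO (no toxicity), and curves were fitted and classified.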
# IL-1B inflam inh: blocks inflammasome-driven IL-1 beta release. THP-1 LPS/ATP IL-1B secretion, AlphaLISA, 16 h; hits give low values. 4.7% of 360,000 active. AID 743279. activity change, % at 57.5 µM; in the data active = activity change below about -50%; inconclusive = mostly about -30% to -49%; note: % is set by controls: 0 for no effect and ±100 for the full control effect
#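 Secreted IL-1B measured by AlphaLISA bead assay after 16 h compound exposure of THP-1 cells; compounds (final up to 57.5 uM) added 1 h before LPS (250 ng/mL) and ATP (1.25 mM) stimulation; lower signal means less secretion.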
# DT40 TDP1 no CPT: qHTS for Inhibitors of human tyrosyl-DNA phosphodiesterase 1 (TDP1): qHTS in cells in absence of CPT; AID 686978, 2013; 15% of 420,000 active; DT40 Tdp1-/- hTDP1 cells, no CPT, ATP luminescence, 48 h; Potency, µM (doses to about 46.2 µM), inactives show at the top dose activity change, negative = growth inhibition, most hits filed as inhibitors; note: potency is the fitted concentration of half-maximal effect; % is set by controls: 0 for no effect and ±100 for the full control effect; nearly all actives have a fitted effect of over 55% in size
#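 Chicken DT40 Tdp1-/- cells complemented with human TDP1, screened without camptothecin (DMSO vehicle only), 400 cells/well. Compounds pin-transferred, cells incubated at 37 °C for at least 48 hr. Growth read as ATP-dependent luminescence (CellTiter-Glo, 30 min at RT).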
# S-ASM inh: blocks human secretory acid sphingomyelinase; 0.006% of 340,000 active; Potency, µM (titrated, usually from 57.5 µM), inactives show at the highest dose activity change, negative = inhibition, hits mostly inhibitors; placental ASM, HMU-PC fluorogenic substrate, 60 min; AID 504937; P17405; note: potency is the fitted concentration of half-maximal effect
# Target sequence (P17405 47-631 limits assumed): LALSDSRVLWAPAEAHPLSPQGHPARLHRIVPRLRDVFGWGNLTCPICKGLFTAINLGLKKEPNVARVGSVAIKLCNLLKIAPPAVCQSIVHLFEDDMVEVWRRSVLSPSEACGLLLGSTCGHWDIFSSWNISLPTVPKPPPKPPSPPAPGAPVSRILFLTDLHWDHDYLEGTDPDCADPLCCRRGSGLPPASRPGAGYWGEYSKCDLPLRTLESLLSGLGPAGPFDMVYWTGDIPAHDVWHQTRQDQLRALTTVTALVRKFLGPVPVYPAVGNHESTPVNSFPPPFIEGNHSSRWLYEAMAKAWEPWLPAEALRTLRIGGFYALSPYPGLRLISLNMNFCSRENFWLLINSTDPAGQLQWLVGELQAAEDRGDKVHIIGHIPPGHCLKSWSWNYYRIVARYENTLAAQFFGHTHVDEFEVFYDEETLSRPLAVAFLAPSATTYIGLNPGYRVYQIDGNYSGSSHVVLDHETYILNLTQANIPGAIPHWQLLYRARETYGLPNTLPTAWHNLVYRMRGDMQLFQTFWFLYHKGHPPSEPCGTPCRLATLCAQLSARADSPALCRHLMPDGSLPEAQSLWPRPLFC
#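 Human placenta-derived ASM preincubated with compound 10 min at room temperature, then reacted with 9 uM (final) fluorogenic HMU-PC substrate for 60 min at 37 C. Stop solution raises pH to 10; fluorescence read at Ex 386/Em 447 nm.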
# DT40 TDP1 CPT: DT40-hTDP1 cell growth loss with CPT | 12% of 420,000 active | Potency, µM (top dose mostly 46.2 µM), for inactives: at the top dose activity change, negative = growth inhibition, actives largely listed as inhibitors | chicken DT40 Tdp1-/-;hTDP1 cells + 20 nM CPT, ATP luminescence, 48 h; note: potency is the fitted concentration of half-maximal effect; % is set by controls: 0 for no effect and ±100 for the full control effect; nearly all actives have a fitted effect of over 55% in size
#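 Chicken DT40 Tdp1-/- cells complemented with human TDP1, 400 cells/well, exposed to compounds plus 20 nM camptothecin for at least 48 h at 37 C; viability read as ATP content by CellTiter-Glo luminescence.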
# * hit, by the source's call; ? = inconclusive; nt = no result shown. Unless noted, calls come from the whole dose curve; as a rule, active = well fitted curve in the direction sought with a large enough effect; inconclusive = small, poorly fitted or top-dose-only effect, or another doubt; inactive = no such curve, though single readings can be large; an effect the other way counts as inactive or inconclusive.
SMILES,TGFb SMAD3 inh,HepG2 tox,IL-1B inflam inh,DT40 TDP1 no CPT,S-ASM inh,DT40 TDP1 CPT
CCOC(=O)C1CCCN(C(=O)c2cc(-c3ccccc3)cs2)CC1 (stereo unspecified),?,-15.0%,-14.8,?,nt,?
CC1CCCC(NC(=O)c2ccc3c(c2)NC(=O)CS3)C1C (stereo unspecified),-15.9%,-40.2%,-9.6,?,4.4%,-20.6%
Cc1ccc(NS(=O)(=O)c2ccc(-n3cccn3)cc2)c(C)c1,-16.2%,-17.3%,1.4,?,-5.1%,18.4µM*
O=C(Cc1cccc2ccccc12)N/N=C/c1ccc(Sc2nc3ccccc3s2)o1,-2.4%,-19.3%,55.3,?,-9.8%,16.4µM*
CC1CCN(C(=O)CN(c2ccc3c(c2)OCCO3)S(=O)(=O)c2ccccc2)CC1,0.2%,-2.1%,-15.8,?,4.0%,-5.0%
Cc1ccc(NC(=O)Cn2nnc(-c3ccccc3)n2)c(C)c1,7.7%,-2.6%,nt,nt,nt,nt
C=CCNC(=O)c1ccccc1NC(=O)COc1ccccc1,-15.0%,0.3%,0.1,-7.0%,1.5%,1.2%
CN(C)/C=C1/Sc2ccccc2C1=O,-4.0%,2.4%,19.6,-21.7%,31.6%,-8.1%
Cc1ccc(Cl)cc1N1CCN(C(=O)c2cc(S(=O)(=O)N3CCCCCC3)cn2C)CC1,?,-25.9%,nt,?,nt,?
CCOc1ccc2[nH]c(=O)c(CN(CCN3CCCC3)C(=S)Nc3ccccc3OC)cc2c1,-17.6%,-19.3%,-62.1*,-19.1%,27.4%,-28.9%
CCOC(=O)C1=C(C)N(C[C@@H]2CC[C@@H](Cc3ccc(-c4ccccc4)cc3)O2)C(=O)NC1c1cccc([N+](=O)[O-])c1 (stereo partly specified),-19.2%,-15.1%,20.2,?,-11.0%,?
COc1cccc(C(=O)Nc2cccc(-c3cn4c(C)csc4n3)c2)c1OC,-4.6%,-39.8%,nt,16.4µM*,nt,18.4µM*
Nc1c(C(=O)N/N=C/c2cccnc2)oc2nc(-c3ccccc3)cc(-c3ccco3)c12,32.7%,-35.7%,nt,14.6µM*,25.7%,?
CCCCN(C)C(=O)c1ccc2c(c1)S(=O)(=O)c1ccccc1C2=O,-20.4%,-12.3%,5.6,-9.5%,3.1%,-16.4%
Cc1ccc(C(=O)Nc2cccc([N+](=O)[O-])c2)cc1S(=O)(=O)Nc1ccc(NC(=O)c2ccccc2)cc1,-11.6%,3.9%,5.9,16.4µM*,?,16.4µM*
O=C(CCc1ccccc1)Nc1nnc(-c2ccc3c(c2)CCCC3)o1,?,-24.7%,-16.8,?,2.0%,18.4µM*
COc1ccc(-c2cc3nc(C)c(CCC(=O)N4CCN(c5cccc(Cl)c5)CC4)c(C)n3n2)c(OC)c1,?,-15.5%,nt,5.8µM*,nt,2.59µM*
COc1cccc(CNC(=O)C2CCN(c3nc4ccc(Cl)cc4[nH]3)CC2)c1,0.0%,1.5%,nt,?,nt,20.6µM*
CCOC(=O)C(=Cc1ccc(-c2ccsc2C(=O)OC)o1)C(=O)OCC,?,-7.5%,-4.5,?,31.4%,25.9µM*
N#C/C(=C\c1cc2c(cc1Br)OCO2)C(=O)NCC1CCCO1 (stereo unspecified),2.6%,-5.4%,-77.5*,?,16.9%,?
CCN(C(=O)CSc1nccn1C)c1cccc2ccccc12,-7.3%,-9.8%,58.5,10.3µM*,0.6%,20.6µM*
CCn1cnnc1SCC(=O)Nc1ccccc1C(=O)NC1CC1,?,-0.2%,23.4,-18.6%,-0.3%,-13.1%
CCCc1nc2c3ccccc3ccn2c1Cc1ccc(OC)cc1C,?,-14.7%,-11.7,?,nt,18.4µM*
Cc1onc(-c2c(Cl)cccc2Cl)c1C(=O)N1CCOCC1,-8.7%,2.8%,12.5,-30.5%,-13.9%,5.2%
O=C(Nc1ccc(Cl)c(-c2nc3ccccc3[nH]2)c1)c1ccc2c(c1)OCO2,-49.8%,-13.2%,30.6,23.1µM*,-2.9%,?
SMILES,TGFb SMAD3 inh,HepG2 tox,IL-1B inflam inh,DT40 TDP1 no CPT,S-ASM inh,DT40 TDP1 CPT
CC[C@H]1C/C=C\Cc2ccccc2[C@@H](C(=O)C[C@@H](O)CC(C)=O)OC1=O,5.1%,0.2%,58.5,-20.3%,-4.1%,-22.1%
Cn1c(Cn2nnc3ccccc32)nnc1SCC(=O)N1c2ccccc2Sc2ccccc21,-27.0%,0.6%,-3.4,16.4µM*,-1.3%,13µM*
Cc1ccc(C(=O)c2ccccc2C(=O)OCC(=O)NCCc2ccccc2)cc1,-12.9%,1.3%,-74.6*,?,-2.8%,?
COc1ccccc1C(=O)CSc1nccn1C,-14.8%,-15.4%,-18.8,16.4µM*,-2.1%,?
CC(C)C[C@@H]1COc2cccc(N(C)CCO)c2S(=O)(=O)N1,nt,nt,22.4,?,nt,-46.4%
CC1CCc2nn(CC(=O)NCc3ccc(F)cc3)cc2C1 (stereo unspecified),-4.6%,8.4%,11.8,?,1.3%,?
COc1ccc(C(=O)Nc2ccccc2N2CCN(C(=O)c3ccccc3)CC2)cc1Br,0.0%,-4.4%,?,?,-8.3%,?
CC(C)[C@H](NC(=O)N1CCn2c1nc1ccccc12)C(=O)N[C@H](C(=O)O)c1ccccc1,9.0%,3.4%,18.2,-9.3%,10.4%,19.6%
COc1cc(/C=C/c2nc(N)nc(-c3ccccc3O)n2)cc(OC)c1OC,0.0%,-27.9%,6.6,10.3µM*,-15.2%,?
COc1cc(OC)c(NC(=O)CSC2=Nc3ccccc3N=C(c3ccc(F)cc3)C2)cc1Cl,30.3%,-1.8%,nt,?,nt,?
Cc1cc(SCC(=O)c2cccs2)n2nc(C)c(-c3ccc(Cl)cc3)c2n1,-4.4%,2.8%,-7.4,?,6.2%,16.4µM*
O=C(NC1(C(F)(F)F)NC(=O)N(CCc2ccccc2)C1=O)c1ccc(Cl)cc1 (stereo unspecified),?,-46.1%,nt,?,nt,20.6µM*
O=S(=O)(c1ccc2[nH]c3c(c2c1)CCCC3)N1CCCCC1,?,-43.8%,-0.2,23.1µM*,-3.0%,?
CC1(C)CC[C@@]23CC[C@]4(C)[C@@](OC2=O)(C3C1)[C@H]1O[C@H]1C1[C@@]2(C)CC[C@H](O)C(C)(C)C2CC[C@]14C (stereo partly specified),17.4%,11.9%,12.6,-12.5%,-1.6%,0.0%
CC(C(=O)Nc1cc([N+](=O)[O-])ccc1Cl)N1CCN(c2ccccc2O)CC1 (stereo unspecified),?,4.0%,6.4,13µM*,-6.9%,?
O=C1c2oc3ccccc3c(=O)c2C(c2cccc(Br)c2)N1c1ccccn1 (stereo unspecified),1.0%,3.5%,nt,16.4µM*,nt,?
